This note sets out measurements from PubChem BioAssay (NCI).

About 83,000 compounds went through this panel and 20% of them were active in at least one assay; those are over-represented in the sample as a whole.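 Each cell line was grown in a 96-well plate and treated with one concentration of compound for 48 hours. Values below 10 were considered active.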 Values without a mark were called inactive. Calls of active or inactive are those of the source.

The assay concerns HL-60(TB) leukemia. Put plainly: NCI-60 one-dose screen, 48 h (100 = growth as untreated, 0 = no growth, -100 = all killed). As to conditions: 10 µM unless noted.
In the case of `CCOC(=O)c1ccc(NC2=C(Cl)C(=O)c3nc(C)ccc3C2=O)cc1`, the growth is 47.5%. Under `Cc1ccc2c(n1)C(=O)C(Cl)=C(Nc1ccc(C(C)C)cc1)C2=O` stands -0.278% (active); under `O=C1Nc2cc(Cl)ccc2/C1=C\c1ccc(OCc2ccc([N+](=O)[O-])cc2)cc1`, 96.9%; under `CCN1CCN(Cc2ccc(C(=O)Nc3ccc(C)c(Oc4ccc(-c5[nH]nc6ncnc(N)c56)cc4)c3)cc2C(F)(F)F)CC1`, 139%.

As to `CC(=O)Nc1cccc(Nc2nc(N[C@@H](C)c3ccccc3)c3ccccc3n2)c1`, the growth was -50.7% (active).

As to `COc1ccc([C@@H]2C(=O)N(c3cc(OC)c(OC)c(OC)c3)[C@H]2c2ccc(OC)c(O)c2)cc1`, the growth is 2.64% (active).

Take `Cn1ccnc1C(=O)/C=C/c1ccc(CNC(=O)c2ccc(F)cc2)cc1`: the growth was -4.42% (active). As for `N#Cc1cnc2ccc(-c3cnc(N)nc3)cc2c1N1CCc2cc(F)c(Cl)cc21`, the figure is -11.7% (active); as for `O=C(Nc1cc(Cl)cc(Cl)c1)Nc1ccc2oc(=O)ccc2c1`, 0.984% (active). Take `N#Cc1c(-c2ccc(Cl)cc2)nc(SCc2ccc([N+](=O)[O-])cc2)nc1N1CCNCC1`: the growth was -53.3% (active). Under `CC1(C)NCCC[C@]2(C)[C@H]3C/C(=N\O)C4[C@@H]5C[C@@](C)(CO)CC[C@]5(C)CC[C@@]4(C)[C@]3(C)CC[C@@H]12` (some centres not stated) stands 68.9%; under `C#C[C@]1(O)CC[C@H]2[C@@H]3CC=C4c5sc(-c6ccc(C)cc6)nc5CC[C@]4(C)[C@H]3CC[C@@]21C`, -2.49% (active). Under `C/C(=N\NC(N)=O)c1c(O)sc(=O)[nH]c1=O` stands 96.2%; under `COc1ccc2c(c1)c(-c1nnc(N)nc1-c1cn(C)c3ccccc13)cn2C`, 72.6%; under `CC1=Cc2ccccc2OC12C=Cc1ccccc1O2` (configuration not stated), 106%. For the molecule `Cc1ccc(NC(=O)c2ccc(CN3CCN(C)CC3)c(C(F)(F)F)c2)cc1Oc1ccc(-c2[nH]nc3ncnc(N)c23)cc1`, the growth was 113%. Under `O=C(Nc1ccc(N=Cc2c(O)[nH]c3ccccc23)cc1)Nc1ccc(S(=O)(=O)Nc2ncccn2)cc1` stands 117%; under `COc1ccc(CCOc2cc3c(cc2OC)CCN(C(=O)NCc2cocn2)C3c2ccc(C)cc2C)cc1` (configuration not stated), 5.9% (active); under `Cc1ccc2c(n1)C(=O)C(Cl)=C(Nc1ccc(C(F)(F)F)cc1)C2=O`, 35.8%.

Turning to `COc1cc(OC)cc(C(=O)Nc2cccc(C#Cc3cccc4[nH]nc(N)c34)c2)c1`, the growth was 1.62% (active). Consider `CC(=O)OCCCCN1C=C/C(=C\C(=O)n2ccc3ccccc32)c2ccccc21`, for which the growth was 98.6%. Under `CN1CC[C@@H]2[C@@]3(C)CC[C@H](O)C(C)(C)[C@@H]3CC[C@@]2(C)[C@]2(C)CC[C@@]3(CO)CCC(C)(C)C[C@@H]3C12` (some centres not stated) stands 79.6%. With `NS(=O)(=O)c1ccc(Nc2cc(-c3ccccc3)nc(SCC(=O)c3ccccc3)n2)cc1`, the growth was 106%. Under `Nc1c(C(=O)c2ccc(Br)cc2)oc2nc(-c3cnccn3)cc(-c3cccs3)c12` stands 100%. As for `COc1cccc(N2CCN(c3ncnc4c3[nH]c3ccc(F)cc34)C[C@@H]2C)c1`, the figure is -38.8% (active); as for `CS(=O)(=O)c1ccc2c(c1)c1c(n2S(=O)(=O)c2ccc(Cl)cc2)CCCC1`, 4.55% (active). As for `COc1ccc2c(c1)c(/C=N/Nc1ccnc3cc(Cl)ccc13)cn2C`, the figure is -52.2% (active).
